Screen size: about 5,500 compounds; about 2,000 (36%) were called active. About 18% were inconclusive and are not listed. Rule as the data show it: active = normalized growth mostly below about 0.91 (no sharp cut-off); inconclusive = no clear call, values can overlap the other calls; inactive = mostly above about 0.92. This is one part of the list.
Assay: chemical genetic growth profiling, strain panel (AID 1159580);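 also: tested at 20 µM; growth read once vehicle control cultures reached saturation at 30 °C; 1 = growth at the plate median or of vehicle wells; lower values mean less growth of the strain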
Conditions: S. cerevisiae deletion strains, growth OD

Measured: normalized growth

COc1cccc2c(C)cc(=O)[nH]c12
inactive: locus YAL021C, strain ccr4, hits give low values 1.01 | locus YAL026C, strain drs2, hits give low values 0.972 | locus YAL030W, strain snc1, hits give low values 0.977 | locus YBL061C, strain skt5, hits give low values 0.938 | locus YBR009C, strain hhf1, hits give low values 0.938 | locus YBR021W, strain FUR4, hits give low values 1.07 | locus YBR023C, strain chs3, hits give low values 0.928 | locus YBR171W, strain sec66, hits give low values 0.963 | locus YBR229C, strain ROT2, hits give low values 0.969 | locus YBR279W, strain paf1, hits give low values 0.987 | locus YCL011C, strain gbp2, hits give low values 0.924 | locus YCL016C, strain dcc1, hits give low values 0.949 | locus YCL029C, strain bik1, hits give low values 0.932 | locus YCL061C, strain MRC1, hits give low values 0.956 | locus YCL069W, strain vba3, hits give low values 0.98 | locus YCR088W, strain abp1, hits give low values 0.972 | locus YDL005C, strain med2, hits give low values 0.992 | locus YDL035C, strain GPR1, hits give low values 0.958 | locus YDL040C, strain nat1, hits give low values 0.972 | locus YDL074C, strain BRE1, hits give low values 0.853 | locus YDL101C, strain DUN1, hits give low values 0.941 | locus YDL134C, strain PPH21, hits give low values 0.961 | locus YDL185W, strain tfp1, hits give low values 0.933 | locus YDR001C, strain nth1, hits give low values 0.957 | locus YDR069C, strain doa4, hits give low values 0.971 | locus YDR137W, strain rgp1, hits give low values 0.847 | locus YDR159W, strain sac3, hits give low values 0.862 | locus YDR162C, strain NBP2, hits give low values 0.881 | locus YDR297W, strain sur2, hits give low values 0.974 | locus YDR318W, strain mcm21, hits give low values 0.949 | locus YDR334W, strain swr1, hits give low values 0.978 | locus YDR335W, strain msn5, hits give low values 0.941 | locus YDR388W, hits give low values 0.929 | locus YEL003W, strain gim4, hits give low values 0.971 | locus YEL037C, strain rad23, hits give low values 0.974 | locus YEL061C, strain CIN8 (second series), hits give low values 0.969 | locus YEL061C, strain CIN8, hits give low values 0.963 | locus YER015W, strain faa2, hits give low values 0.986 | locus YER016W, strain bim1, hits give low values 0.953 | locus YER110C, hits give low values 0.946 | locus YER111C, strain swi4, hits give low values 0.977 | locus YER155C, strain BEM2, hits give low values 0.946 | locus YER167W, strain BCK2, hits give low values 0.947 | locus YFR010W, strain ubp6, hits give low values 0.975 | locus YGL078C, strain dbp3, hits give low values 0.962 | locus YGL167C, strain pmr1, hits give low values 0.982 | locus YGL173C, strain kem1, hits give low values 0.962 | locus YGL227W, strain vid30, hits give low values 0.961 | locus YGL248W, strain PDE1, hits give low values 0.919 | locus YGR078C, strain PAC10, hits give low values 0.904 | locus YGR252W, strain gcn5, hits give low values 0.874 | locus YHR013C, strain ard1, hits give low values 0.848 | locus YHR027C, strain rpn1, hits give low values 0.984 | locus YHR030C, strain SLT2, hits give low values 0.945 | locus YHR079C, strain IRE1 (second series), hits give low values 0.933 | locus YHR094C, strain hxt1, hits give low values 0.953 | locus YHR129C, strain ARP1, hits give low values 0.936 | locus YIL066C, strain RNR3, hits give low values 0.929 | locus YIL073C, strain SPO22, hits give low values 0.812 | locus YIL125W, strain kgd1, hits give low values 0.96 | locus YIR030C, strain dcg1, hits give low values 0.954 | locus YJL092W, strain hpr5, hits give low values 0.972 | locus YJL095W, strain BCK1 (second series), hits give low values 0.965 | locus YJL115W, strain asf1, hits give low values 0.981 | locus YJL129C, strain trk1, hits give low values 0.966 | locus YJL134W, strain LCB3, hits give low values 0.968 | locus YJL154C, strain vps35, hits give low values 0.979 | locus YJL164C, strain tpk1, hits give low values 0.949 | locus YJL168C, strain set2, hits give low values 0.948 | locus YJL187C, strain SWE1 (second series), hits give low values 0.908 | locus YJL187C, strain SWE1, hits give low values 0.989 | locus YJR043C, strain POL32, hits give low values 0.885 | locus YKL068W, hits give low values 0.951 | locus YKL085W, strain MDH1 (second series), hits give low values 0.941 | locus YKL085W, strain MDH1, hits give low values 0.941 | locus YKL160W, strain elf1, hits give low values 0.944 | locus YKR026C, strain gcn3, hits give low values 0.972 | locus YKR091W, strain srl3, hits give low values 0.981 | locus YLL026W, hits give low values 0.952 | locus YLL041C, strain sdh2, hits give low values 0.956 | locus YLR027C, strain aat2, hits give low values 0.955 | locus YLR039C, strain RIC1, hits give low values 0.697 | locus YLR058C, strain SHM2, hits give low values 0.94 | locus YLR102C, strain apc9, hits give low values 0.942 | locus YLR221C, strain rsa3, hits give low values 0.949 | locus YLR258W, strain gsy2, hits give low values 0.941 | locus YLR262C, strain YPT6 (second series), hits give low values 0.887 | locus YLR262C, strain YPT6, hits give low values 0.732 | locus YLR268W, strain sec22, hits give low values 0.9 | locus YLR320W, strain mms22, hits give low values 0.94 | locus YLR342W, strain FKS1 (second series), hits give low values 0.838 | locus YLR342W, strain FKS1, hits give low values 0.957 | locus YLR357W, strain rsc2, hits give low values 0.974 | locus YLR370C, strain arc18, hits give low values 0.932 | locus YLR384C, strain iki3, hits give low values 0.981 | locus YML016C, strain PPZ1, hits give low values 0.958 | locus YML032C, strain rad52, hits give low values 0.948 | locus YML124C, strain tub3, hits give low values 0.952 | locus YMR058W, strain fet3, hits give low values 0.955 | locus YMR078C, strain ctf18, hits give low values 0.937 | locus YMR125W, strain sto1, hits give low values 0.959 | locus YMR129W, hits give low values 0.958 | locus YMR205C, strain PFK2, hits give low values 0.958 | locus YMR223W, strain ubp8, hits give low values 0.942 | locus YMR231W, strain pep5, hits give low values 1 | locus YMR307W, strain GAS1, hits give low values 0.974 | locus YNL067W, strain RPL9B, hits give low values 0.875 | locus YNL209W, strain ssb2, hits give low values 0.991 | locus YNL248C, strain rpa49, hits give low values 0.968 | locus YNL250W, strain rad50, hits give low values 0.925 | locus YNL271C, strain bni1, hits give low values 0.955 | locus YNL298W, strain CLA4, hits give low values 0.978 | locus YNL307C, strain MCK1, hits give low values 0.91 | locus YNL322C, strain KRE1 (second series), hits give low values 0.977 | locus YNL322C, strain KRE1, hits give low values 0.971 | locus YNR049C, strain mso1, hits give low values 0.97 | locus YNR052C, strain pop2, hits give low values 0.986 | locus YOL012C, strain htz1 1.3 | locus YOL147C, strain pex11, hits give low values 0.945 | locus YOR001W, strain rrp6, hits give low values 0.954 | locus YOR061W, strain CKA2, hits give low values 0.965 | locus YOR069W, strain VPS5, hits give low values 0.965 | locus YOR070C, strain gyp1, hits give low values 0.965 | locus YOR080W, strain dia2, hits give low values 0.983 | locus YOR083W, strain WHI5, hits give low values 0.929 | locus YOR106W, strain vam3, hits give low values 0.938 | locus YOR136W, strain idh2, hits give low values 0.951 | locus YOR144C, strain elg1, hits give low values 0.964 | locus YOR265W, strain rbl2, hits give low values 0.966 | locus YOR290C, strain snf2, hits give low values 0.891 | locus YOR316C, strain cot1, hits give low values 0.937 | locus YPL051W, strain arl3, hits give low values 0.938 | locus YPL055C, strain LGE1, hits give low values 0.775 | locus YPL078C, strain atp4, hits give low values 0.896 | locus YPL106C, strain sse1, hits give low values 0.898 | locus YPL240C, strain hsp82, hits give low values 0.959 | locus YPL241C, strain CIN2, hits give low values 0.958 | locus YPR119W, strain clb2, hits give low values 0.937 | locus YPR141C, strain kar3, hits give low values 0.953 | locus YPR163C, strain tif3, hits give low values 0.933 | locus YPR167C, strain met16, hits give low values 0.959
active: locus YBR231C, strain swc5, hits give low values 0.909 | locus YDL192W, strain arf1, hits give low values 0.887 | locus YDR101C, strain arx1, hits give low values 0.908 | locus YDR195W, strain ref2 1.15 [resistant] | locus YDR392W, strain spt3, hits give low values 0.641 | locus YDR502C, strain sam2, hits give low values 0.875 | locus YER155C, strain BEM2 (second series), hits give low values 0.786 | locus YGL086W, strain mad1, hits give low values 0.889 | locus YGL240W, strain doc1, hits give low values 0.843 | locus YGL253W, strain hxk2, hits give low values 0.891 | locus YGR135W, strain pre9, hits give low values 0.887 | locus YHR142W, strain chs7, hits give low values 0.835 | locus YHR200W, strain rpn10, hits give low values 0.919 | locus YJL095W, strain BCK1, hits give low values 0.793 | locus YJL166W, strain qcr8, hits give low values 0.891 | locus YKL009W, strain mrt4, hits give low values 0.874 | locus YKR001C, strain vps1, hits give low values 0.802 | locus YLL001W, strain dnm1, hits give low values 0.893 | locus YLR330W, strain CHS5, hits give low values 0.896 | locus YLR371W, strain rom2, hits give low values 0.89 | locus YLR418C, strain cdc73, hits give low values 0.715 | locus YML120C, strain ndi1, hits give low values 0.911 | locus YMR263W, strain SAP30, hits give low values 0.855 | locus YNL071W, strain lat1, hits give low values 0.897 | locus YNL233W, strain BNI4, hits give low values 0.827 | locus YOL006C, strain TOP1, hits give low values 0.511 | locus YOR184W, strain ser1, hits give low values 0.847 | locus YOR270C, strain vph1, hits give low values 0.714 | strain wtn01, hits give low values 0.881
